Pf apPOL inh – Pf-apPOL DNA polymerase inhibition; Recombinant Pf-apPOL, molecular beacon fluorescence, 1.5 h; inhibition, % at 10 µM; 210,000 compounds, 0.25% hits; AID 1794808
mHTT CaM bind – mHTT-calmodulin interaction abrogation; 190,000 compounds, 3.6% hits; inhibition, % at 15 µM; P42858; AlphaScreen His-mHTT/GST-CaM binding, luminescence;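 also: 0% = both proteins with DMSO and 100% = one protein alone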
Active calls of the source: *; . = no result shown. The sample as a whole holds a higher share of hits than the screen did. Rule as the data show it: active = inhibition above about 50%; inactive = the rest.

SMILES	Pf apPOL inh	mHTT CaM bind
CC(=O)c1cccc(NC(=O)N2CC(c3nc(C)no3)C3(CCOCC3)C2)c1 (stereo unspecified)	2	0
CCC1(C)CC(CCNCc2ccc(OC)c(OC)c2)(c2ccccc2OC)CCO1 (stereo unspecified)	-11	12
O=C(c1cccc([N+](=O)[O-])c1)N1CCN(c2cccc(Cl)c2Cl)CC1	-1	74*
C=CCNC(=O)CN(c1ccc(OC)cc1OC)S(=O)(=O)c1ccccc1	3	1
Cc1nc(N2CCC3(CC2)OCCO3)c2c3c(sc2n1)CCCC3	-1	-2
Cc1ccc(/C=C/C(=O)Nc2ncc(Cc3ccc(F)cc3)s2)o1	2	-1
Cc1ccc(S(=O)(=O)Nc2cccc(F)c2)cc1	-1	-7
Cc1ccccc1NC(=O)CN1C(=O)CC(c2ccccc2)=Nc2cccnc21	13	-5
O=C(Nc1ccc(-n2nc(C(F)(F)F)cc2-c2cccs2)cc1)c1ccc(-c2ccccn2)s1	26	.
O=C1Nc2ccc(Cl)cc2/C1=C/c1ccc(Cl)cc1	1	35
O=C(CN1CCC2(CC1)N=C(c1ccccc1)C(=O)N2)Nc1cccc(C(F)(F)F)c1	-6	96*
CCOC(=O)N1CCc2nn(CC(=O)N3CCc4ccccc43)c(=O)cc2C1	-1	9
CCN1c2ccccc2C(=O)NC12CCN(C(=O)NCCc1ccccc1)CC2	-2	-2
Cc1ccc(C(c2ccc(C)o2)c2cc3c(cc2[N+](=O)[O-])OCO3)o1	7	72*
O=C1Nc2ccc(F)cc2/C1=C/c1ccccc1F	-7	21
COc1cc(OC)c2c(c1C(CCN1CCCC1)c1ccc(N(C)C)cc1)OC(=O)CC2c1ccc(N(C)C)cc1 (stereo unspecified)	-10	100*
O=c1c2c(nc(SCc3ccc([N+](=O)[O-])cc3)n1-c1ccccc1)CCS2	0	13
c1ccc2c3c([nH]c2c1)CN(Cc1ccc2c(c1)OCO2)CC3	-2	29
O=C(c1csc(N2CCN(c3cccc(Cl)c3)CC2)n1)N1CCCCC1	-4	38
COCCCNC(=O)CC1Sc2ncccc2N(C)C1=O (stereo unspecified)	-3	-4
COc1cc(NC(=O)N2CC3CCCN3c3ccccc32)cc(OC)c1OC (stereo unspecified)	4	62*
CCCCCNC(=O)C1CC(=O)N(CCc2c[nH]c3ccc(Cl)cc23)C1 (stereo unspecified)	-4	39
CC(=O)Nc1ccc(NC2=C(N3CCCCC3)C(=O)c3ccccc3C2=O)cc1	-1	12
COc1ccc(C)cc1NC(=O)C1CCCN(c2cn[nH]c(=O)c2)C1 (stereo unspecified)	-2	43
Cc1ccc(C2=NN(C(=O)CN3CCOCC3)C(c3ccccc3F)C2)c(C)c1 (stereo unspecified)	0	24
SMILES	Pf apPOL inh	mHTT CaM bind
Cn1cccc1C(CNC(=O)C12CC3CC(CC(C3)C1)C2)N1CCCC1 (stereo unspecified)	-7	6
N=C1S/C(=C\c2ccc(-c3cccc(F)c3)o2)C(=O)N1c1nonc1N	-4	16
Nc1ccc2[nH]c3ccccc3c2c1	6	99*
CC(C)(C)c1[nH]nc2c1C(c1cccs1)C(C#N)=C(N)O2 (stereo unspecified)	-2	1
Cc1nn(Cc2ccc(Cl)c(Cl)c2)c(C)c1NC(=O)c1cc(-c2ccco2)on1	2	57*
C=CCOc1c(Br)cc(/C=C2\C(=O)ON=C2C)cc1OC	-2	21
Cc1cc(Nc2ccc(C(N)=O)cc2)n2nc(C)c(-c3ccccc3)c2n1	-6	74*
CC(=O)Nc1ccc(S(=O)(=O)Nc2c(C)cccc2C(C)C)cc1	2	-2
CCC(=O)Nc1ccc2c(c1)C(N(C)CC)=Nc1ccccc1O2	-5	0
C=CCNC(=O)C1Cc2ccc(OC)cc2N2CCN(c3ccc(F)cc3)CC12 (stereo unspecified)	-1	13
O=[N+]([O-])c1ccc(S(=O)(=O)CC(Cl)CS(=O)(=O)Cc2ccccc2)cc1 (stereo unspecified)	5	100*
O=C(NCc1ccco1)N1CCCC(OCc2nc(C3CC3)no2)C1 (stereo unspecified)	-4	-4
Cc1ccc(S(=O)(=O)N(CC(=O)Nc2ccccc2F)c2ccccc2C)cc1	-5	82*
Cc1ccc(NC(=O)N2CCc3nc[nH]c3C2)c(C)c1	0	-12
CC(C)(C)C1CCC(OCC(O)CN2CCC(CN3C(=O)c4cccc5cccc(c45)C3=O)CC2)CC1 (stereo unspecified)	28	100*
O=C(c1ccccc1)C1CN(Cc2ccccc2)CCC1(O)c1ccccc1 (stereo unspecified)	-1	70*
NNC(=O)c1nc[nH]c1C(=O)Nc1ccccc1	-7	81*
Nc1cc(C2CCN(C(=O)Nc3ccccc3F)CC2)no1	-5	1
O=C(Nc1nc(-c2cc3ccccc3oc2=O)cs1)c1ccc(Br)s1	75*	-8
COc1cccc2c1NC(c1cccc(Br)c1)C1CC=CC21 (stereo unspecified)	-11	53*
O=[N+]([O-])c1ccc2oc3c(c2c1)CCCC3	-3	-4
O=C(NC1CCCC1)c1nc2ccccn2c1-c1ccsc1	-3	-10
Cc1cc(-c2ccc3c(c2)CCN3C(=O)C2CCCO2)on1 (stereo unspecified)	6	5
OC(COCC1COc2ccccc2O1)CN1CCOCC1 (stereo unspecified)	-9	-3
Cc1ccc(-c2nnc(NC(=O)c3ccc(S(=O)(=O)N4CCOCC4)cc3)o2)c(C)c1	-11	-12
SMILES	Pf apPOL inh	mHTT CaM bind
O=C1CSC(c2c(F)cccc2Cl)N1c1cc(Cl)ccc1O (stereo unspecified)	0	-2
NC(=O)c1ccc(N=c2oc3c(Cl)cc(Cl)cc3cc2C(N)=O)cc1	-6	1
CCC(=O)Nc1c(-c2cccc(OC)c2)n[nH]c1CC	70*	91*
CSc1nnc2c(n1)OC(/C=C/c1ccco1)Nc1ccc(Br)cc1-2 (stereo unspecified)	-3	92*
CC1CN(C(=O)Cc2ccccc2)CC1c1nc(-c2cccnc2)no1 (stereo unspecified)	-1	-1
Cc1ccc(-c2csc(Nc3ccccn3)n2)c(C)c1	-1	3
COc1cc(OC)c(NC(=O)C2Oc3ccccc3NC2=O)cc1Cl (stereo unspecified)	0	45
COc1ccc(-c2cc(=O)n(CCNC(=O)c3c(F)cccc3F)cn2)cc1	-12	-11
CCc1oc2cc(O)ccc2c(=O)c1-c1nc2ccccc2n1C	-2	0
COc1ccc(Cl)cc1NC(=O)C1c2ccccc2C(=O)N2CCc3ccccc3C12 (stereo unspecified)	4	48
COc1ccc(S(=O)(=O)N2CC3CC2CC3NC(=O)c2ccccc2)cc1Cl (stereo unspecified)	-7	6
O=C(C1CCN(Cc2ccc(OCc3ccccc3)cc2)CC1)N1CCN(c2ccccc2)CC1	-7	63*
NC(=O)c1ccccc1OCC(=O)c1ccc(Br)cc1	2	-4
COCCn1cc2c3c(cccc31)CN(C(=O)c1ccc(C)cc1)CC2	-7	68*
Cc1ccc(Sc2nccnc2N2CCC(C(=O)N3CCOCC3)CC2)cc1	-10	6
Cc1cc2c3c(c1)C(C)CC(C)(C)N3C(=O)C2=O (stereo unspecified)	0	17

Compound activity deposited in PubChem BioAssay by University of Kansas High Throughput Screening Laboratory.
